Measurements: PubChem BioAssay
The source made the active and inactive calls.

These compounds were tested against Homeobox protein Hox-A13 (Mus musculus) (UniProt Q62424) (assay: inhibitors of HoxA13-DNA binding, primary screen, biochemical, fluorescence polarization, labeled oligonucleotide (AID 1185)). Conditions: 15 min, higher = more signal, called active from +8 up or from −8 down.
Homeobox protein Hox-A13 (Mus musculus), sequence (Q62424 whole entry, looked up): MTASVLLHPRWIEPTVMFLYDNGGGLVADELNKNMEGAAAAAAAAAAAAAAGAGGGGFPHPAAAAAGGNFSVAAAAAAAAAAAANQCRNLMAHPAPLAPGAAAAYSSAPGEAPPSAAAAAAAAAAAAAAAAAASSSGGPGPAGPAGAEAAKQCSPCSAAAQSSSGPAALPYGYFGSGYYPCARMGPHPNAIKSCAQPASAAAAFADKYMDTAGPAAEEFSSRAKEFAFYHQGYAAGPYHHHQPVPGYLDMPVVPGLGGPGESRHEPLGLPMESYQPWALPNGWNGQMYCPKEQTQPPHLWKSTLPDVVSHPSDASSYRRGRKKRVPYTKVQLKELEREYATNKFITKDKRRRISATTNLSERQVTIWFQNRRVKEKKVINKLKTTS

Row | SMILES | z-score
1 | CCCC[C@H]1OB(O)C[C@H]2C1=C(COc1ccccc1)C[C@H]1C(=O)C=CC(=O)[C@H]12 | -5.45 (inactive)
2 | COCCOC(=O)N1C(=O)[C@@]2(c3ccccc31)[C@H](C(=O)N1CCN(c3ncccn3)CC1)[C@H]1C(=O)O[C@H](c3ccccc3)[C@H](c3ccccc3)N1[C@@H]2c1ccccc1OCCO | -1.77 (inactive)
3 | COC(=O)[C@@]1(Cc2ccccc2)[C@H]2c3cc(C(=O)N(C)C)n(CCO)c3C[C@H]2CN1C(=O)c1ccccc1 | -3.87 (inactive)
4 | [N-]=[N+]=Nc1ccccc1[C@@H]1OC(c2ccc(OCCCO)cc2)=N[C@]1(Cc1ccccc1)C(=O)NCCN1CCOCC1 | -3.81 (inactive)
5 | COc1cc(C(O)C2C=CC3C(=O)N(c4ccccc4)C(=O)C3N2Nc2ccccc2)cc(OC)c1OC (stereo unspecified) | -3.96 (inactive)
6 | C=CCC(OC(C)=O)[C@@H]1[C@@H](N(Cc2ccc(-c3ccccc3)cc2)C(=O)c2cccc3ccccc23)c2cc(OCCCO)ccc2N1C(=O)Cc1ccc(OC)cc1 (stereo partly specified) | -1.88 (inactive)
7 | Cc1ccc(N2C(=O)c3ccccc3[C@](C)(C(=O)NCCCN(C)C)[C@@H]2c2ccc(CO)cc2)nc1 | -2.55 (inactive)
8 | CCOC(=O)C[C@H]1[C@H](OC(=O)Cc2ccc3c(c2)OCO3)[C@@H](NC(=O)Cc2ccc(OC)cc2)c2cc(OCCCO)ccc2N1C(=O)Cc1ccc(OC)cc1 | -1.76 (inactive)
9 | O=C1N(CCS(=O)(=O)c2ccccc2)c2ccccc2C[C@]12N=C(c1ccc(OCCCO)cc1)O[C@@H]2c1ccccc1 | -4.51 (inactive)
10 | C=CCOC(=O)[C@@H]1[C@H]2C(=O)O[C@H](c3ccccc3)[C@H](c3ccccc3)N2[C@H](c2ccc(OCCOC(=O)[C@H]3C[C@H]4C(=O)N5CCC[C@H]5C(=O)N4[C@H]3c3cccc(OCCO)c3)cc2)[C@@]12C(=O)Nc1ccc(I)cc12 | 0.634 (inactive)
11 | COc1ccc([Si](C)(C)[C@H]2[C@H](CC(=O)N3Cc4ccccc4C[C@H]3CO)O[C@@]3(C(=O)N(c4ccccc4)c4ccccc43)[C@@H]2C)cc1 | -5.4 (inactive)
12 | CCN(CC)c1ccc(N2CC=CC34O[C@@H]5C=CCCOC(=O)C5[C@H]3C(=O)N(C(C)CO)[C@@H]4C2=O)cc1 (stereo partly specified) | -6.31 (inactive)
13 | COCCOC(=O)N1C(=O)[C@@]2(c3cc(C#CC4(O)CCCCCC4)ccc31)[C@H](c1ccc(O)cc1)N1[C@H](c3ccccc3)[C@H](c3ccccc3)OC(=O)[C@H]1[C@@H]2C(=O)N1CCCCCCC1 | 0.0885 (inactive)
14 | COC(=O)[C@@]1(Cc2ccc(F)cc2)[C@H]2c3cc(C(=O)N(C)C)n(C)c3C[C@H]2CN1C(=O)c1ccccc1 | -7.29 (inactive)
15 | O=C(NC1CC1)[C@@H]1c2ccccc2C(=O)N(Cc2cc(C(F)(F)F)cc(C(F)(F)F)c2)[C@H]1c1ccc(CO)cc1 | -2.66 (inactive)
16 | COc1ccc(C(O)C2C=CC3C(=O)NC(=O)C3N2Nc2ccc(Cl)cc2Cl)c2ccccc12 (stereo unspecified) | -2.99 (inactive)
17 | O=C(NCCN1CCOCC1)[C@@H]1c2ccccc2C(=O)N(Cc2ccccc2C(F)(F)F)[C@H]1c1ccc(CO)cc1 | -3.55 (inactive)
18 | CN(C)CCCCNC(=O)[C@H]1C[C@H]2C(=O)N3CCC[C@H]3C(=O)N2[C@H]1c1cccc(OCCO)c1 | -3.86 (inactive)

Row | SMILES | z-score
19 | COc1ccc(CCNC(=O)[C@@H]2c3ccccc3C(=O)N(Cc3ccccc3OC)[C@H]2c2ccc(CO)cc2)cc1 | -4.7 (inactive)
20 | CC(C)OC(=O)CC(=O)CC(O)c1cccc([N+](=O)[O-])c1 (stereo unspecified) | -0.516 (inactive)
21 | CCOC(=O)C[C@H]1[C@H](OC(=O)c2cc3ccccc3oc2=O)[C@@H](NC(=O)CC(C)C)c2cc(OCCCO)ccc2N1C(=O)Cc1ccc(OC)cc1 | -4.83 (inactive)
22 | CC1=C([C@H](O)CCc2ccccc2)[C@H](CO)n2c(=O)n(-c3ccccc3)c(=O)n2C1 | -2.24 (inactive)
23 | CC(C)(C)N1CC=CC23O[C@@H]4C=CCCOC(=O)C4[C@H]2C(=O)N(CCCCCCO)[C@@H]3C1=O (stereo partly specified) | -3.77 (inactive)
24 | CCCCCC1=C2CNC(CC(C)C)(C(=O)OC)C=C2C(C)C1=O (stereo unspecified) | -8.08 (active)
25 | O=C1C=C(c2ccccc2)C(=O)C2=C1CC([C@H]1Oc3ccccc3S(=O)(=O)N3CCC[C@@H]13)=CC2 | -3.85 (inactive)
26 | O=C1C[C@@](C(=O)O)(c2ccc([N+](=O)[O-])cc2)[C@@H](c2ccc(CO)cc2)N1C1CCCCC1 | -4.33 (inactive)
27 | CO[C@H]1O[C@H](CO)[C@@H](OC(=O)Nc2ccccc2-c2ccccc2)[C@H](OC(=O)Nc2ccccc2)[C@H]1OC(=O)Nc1ccccc1 | -3.21 (inactive)
28 | O=C1c2ccccc2[C@@]2(Cc3ccccc3N(Cc3ccccc3)C2=O)[C@H](c2ccc(CO)cc2)N1Cc1ccccc1Cl | -0.299 (inactive)
29 | CCCNC(=O)[C@@]1(c2ccc([N+](=O)[O-])cc2)CC(=O)N(C(C)C)[C@@H]1c1ccc(CO)cc1 | -2.6 (inactive)
30 | [N-]=[N+]=Nc1ccccc1C[C@@]1(C(=O)NCC(O)CO)N=C(c2ccc(OCCCO)cc2)O[C@@H]1c1ccccc1 (stereo partly specified) | -5.72 (inactive)
31 | CC(C)C[C@@H]1NC(=O)[C@@H]2C[C@H](C(=O)NCCCCCCNC(=O)CS)[C@H](c3cccc(OCCO)c3)N2C1=O | -3.13 (inactive)
32 | CC(=O)NCCCC[C@@H]1NC(=O)[C@H]2C[C@@H](C(=O)NCCCCCCNC(=O)CS)[C@@H](c3cccc(OCCO)c3)N2C1=O | -4.38 (inactive)
33 | O=C1[C@@H]2[C@@H](CC(COc3ccccc3)=C([C@H](O)CCc3ccccc3)[C@@H]2CO)C(=O)N1Cc1ccccc1 | -6.92 (inactive)
34 | O=C(NCC(O)CO)[C@@]1(CCS(=O)(=O)c2ccccc2)N=C(c2ccc(OCCCO)cc2)O[C@H]1c1ccccc1 (stereo partly specified) | -4.76 (inactive)
35 | CN(C)c1ccc(C(O)C2C=CC3C(=O)N(Cc4ccccc4)C(=O)C3N2n2cnnc2)cc1 (stereo unspecified) | -0.863 (inactive)
36 | COCCOC(=O)N1C(=O)[C@@]2(c3cc(C#CCC(C(=O)OC)C(=O)OC)ccc31)[C@H](C(=O)Nc1nc3ccccc3s1)[C@H]1C(=O)O[C@H](c3ccccc3)[C@H](c3ccccc3)N1[C@@H]2c1ccc(OCCO)cc1 | 1.46 (inactive)
